Measured values from PubChem BioAssay (NCI).
About 83,000 compounds went through this panel and 20% of them were active in at least one assay; those are over-represented in the sample as a whole.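 48-hour exposure, single concentration, 96-well plates; percent growth endpoint where 0 means no net growth. Active: below 10.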 Unmarked numbers belong to inactive results. Calls of active or inactive are those of the source.

Key:
Assay in all cases: NCI-60 one-dose screen, 48 h (100 = growth as untreated, 0 = no growth, -100 = all killed)
Conditions in all cases: 10 µM unless noted
[1] = tested on: NCI-H23 lung
[2] = tested on: NCI-H226 lung
[3] = tested on: NCI-H322M lung
[4] = tested on: HOP-62 NSCLC
[5] = tested on: NCI-H460 lung
[6] = tested on: HOP-92 NSCLC
[7] = tested on: NCI-H522 lung
[8] = tested on: A549/ATCC NSCLC
[9] = tested on: 786-0 renal
[10] = tested on: COLO 205 colon
[11] = tested on: DU-145 prostate
[12] = tested on: K-562 leukemia
[13] = tested on: MALME-3M melanoma
[14] = tested on: MDA-MB-231 breast
[15] = tested on: RXF 393 renal
[16] = tested on: SF-268 CNS
[17] = tested on: SF-295 CNS
[18] = tested on: SF-539 CNS
[19] = tested on: UACC-257 melanoma
[20] = tested on: M14 melanoma

Structure (SMILES) | growth [1] | growth [2] | growth [3] | growth [4] | growth [5] | growth [6] | growth [7] | growth [8] | growth [9] | growth [10] | growth [11] | growth [12] | growth [13] | growth [14] | growth [15] | growth [16] | growth [17] | growth [18] | growth [19] | growth [20]
CC1=NN(c2nc(SCC(=O)Nc3nc4ccc(C)cc4s3)nc(-c3ccccc3)c2C#N)C(=O)C1 | 105% | 89.4% | 96.7% | 86.4% | 100% | 85% | 91.1% | 107% | 100% | 118% | 113% | 94.7% | 101% | 106% | 94.9% | 97.2% | 103% | 90.3% | 113% | 109%
C#CCOc1cccc(Nc2ncnc3ccc(NC(=O)CCl)cc23)c1 | -66.8% (active) | 21% | -18.8% (active) | -35.4% (active) | -19.9% (active) | -76.5% (active) | -76.3% (active) | -38.6% (active) | -81.9% (active) | -64.6% (active) | -1.66% (active) | -13.1% (active) | -76.3% (active) | -37.8% (active) | -77.1% (active) | -8.71% (active) | -67.7% (active) | -86.6% (active) | -67.1% (active) | -47.8% (active)
COc1ccc(C(=O)Nc2cccc(C3CC(=O)c4c(cc(OC)c(OC)c4OC)O3)c2)cc1 (stereo not given) | 35.2% | 25% | 37.8% | 14.1% | 4.37% (active) | 34.3% | -37.1% (active) | 28.5% | 13.8% | -5% (active) | 2.98% (active) | 7.66% (active) | 31.4% | 41.9% | -8.37% (active) | 46.6% | 9.55% (active) | -29.7% (active) | 46.2% | -23.9% (active)
CCOC(=O)c1cc(-c2ccc([N+](=O)[O-])cc2)n(-c2ccc(C(=O)O)c(O)c2)c1C | 58.8% | 83.5% | 103% | 103% | 65.2% | 49.6% | 9.5% (active) | 47.7% | 71.3% | 99.1% | 88.6% | 45.1% | 80.6% | 80.7% | 39% | 85.8% | 69.8% | 85.4% | 46.2% | 90%
CCSc1nc(NC)c2cc(-c3ccc(C(F)(F)F)cc3)ccc2n1 | 94.3% | 93.3% | 97.8% | 101% | 103% | 97.6% | 93.7% | 100% | 102% | 107% | 105% | 105% | 96.9% | 90.3% | 90.5% | 103% | 102% | 103% | 106% | 96.5%
O=C(Cn1cc(CN2C(=O)c3ccccc3S2(=O)=O)nn1)Nc1nc2ccccc2s1 | 103% | 105% | 98.2% | 89.5% | 105% | 100% | 84.2% | 90.6% | 101% | 104% | 108% | 101% | 95% | 108% | 117% | 97.3% | 101% | 98.4% | 101% | 103%
COc1cc(CNC(=O)/C=C/C=C/c2ccc3c(c2)OCO3)ccc1OCc1cn(-c2ccc(C)c(C)c2)nn1 | 66.8% | 47.8% | 82.3% | 92.5% | 85% | -4.29% (active) | 59.5% | 80.4% | 106% | 80.5% | 85.9% | 68.6% | 75.1% | 78.7% | 47.6% | 107% | 94.8% | 55.8% | 65% | 61.4%
COc1cc(-c2nc(SCCC(C)C)nc(Nc3ccccc3Cl)c2C#N)cc(OC)c1OC | 101% | 102% | 100% | 110% | 97.7% | 91% | 84.5% | 92.1% | 92.4% | 109% | 97.7% | 95.1% | 105% | 81.5% | 117% | 85.7% | 100% | 95.6% | 127% | 96.6%
